High-throughput results deposited in PubChem BioAssay by National Center for Advancing Translational Sciences (NCATS).
HP1b binding inh: blocks HP1-beta chromodomain binding to methylated histone tails; P83916; AlphaScreen HP1-beta / biotin-H3K9me3 peptide binding; Potency, µM (doses to about 114 µM), inactives show at the highest dose activity change, negative = inhibition, most hits filed as inhibitors; hit rate 0.56% among 390,000; AID 540317; also: nearly all actives have a fitted effect of over 70% in size
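HP1-beta protein (50 nM final) preincubated 30 min at room temperature with biotinylated H3(1-18)K9me3 peptide (50 nM) in PBS pH 7.4, 0.01% Tween-20, then compound added for 30 min. AlphaScreen streptavidin donor/nickel chelate acceptor beads (10 ug/mL final), 30 min dark, luminescence read.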
G9a block: inhibitors of human histone lysine methyltransferase G9a | Potency, µM (top dose mostly 102 µM), for the others: at the top dose activity, negative = inhibition, most hits filed as inhibitors | hit rate 8.8% among 350,000 | Q96KQ7 | G9a H3K9 monomethylation, AlphaScreen, 2 h; also: % is scaled to controls: 0 for no effect and ±100 for the full control effect; nearly all actives have a fitted effect of over 75% in size
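Methyltransferase reactions run at room temperature for 2 h (20 nM enzyme, 500 nM biotin-H3K9 peptide, 20 uM SAM) after a 15 min compound preincubation; product detected by AlphaScreen beads and anti-H3K9me1 antibody.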
GLS inhibitor: blocks human kidney-isoform glutaminase activity; Potency, µM (doses to about 45.5 µM), for the others: at the top dose activity change, negative = inhibition, hits mostly inhibitors; hit rate 0.21% among 410,000; O94925; GLS enzymatic activity, qHTS titration; also: % is scaled to controls: 0 for no effect and ±100 for the full control effect
Target sequence (O94925 whole entry, looked up, canonical isoform): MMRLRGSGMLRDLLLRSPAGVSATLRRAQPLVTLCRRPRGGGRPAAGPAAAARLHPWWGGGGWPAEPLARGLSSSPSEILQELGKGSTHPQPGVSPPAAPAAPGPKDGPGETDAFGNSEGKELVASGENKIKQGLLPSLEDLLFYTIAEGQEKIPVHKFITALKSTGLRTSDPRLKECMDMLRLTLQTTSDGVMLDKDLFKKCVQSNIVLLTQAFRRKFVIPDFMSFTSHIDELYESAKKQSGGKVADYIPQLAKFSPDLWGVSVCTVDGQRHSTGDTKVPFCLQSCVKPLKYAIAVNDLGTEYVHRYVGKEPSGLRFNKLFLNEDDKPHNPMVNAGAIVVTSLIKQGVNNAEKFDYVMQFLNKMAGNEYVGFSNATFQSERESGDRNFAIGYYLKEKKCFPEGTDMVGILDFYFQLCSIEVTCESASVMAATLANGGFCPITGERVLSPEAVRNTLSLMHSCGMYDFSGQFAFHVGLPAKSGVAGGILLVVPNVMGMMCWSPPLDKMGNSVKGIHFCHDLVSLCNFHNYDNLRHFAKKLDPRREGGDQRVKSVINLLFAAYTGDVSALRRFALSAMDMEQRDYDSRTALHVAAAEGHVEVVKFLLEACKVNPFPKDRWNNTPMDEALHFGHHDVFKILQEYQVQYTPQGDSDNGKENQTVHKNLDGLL
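Read-out is an Amplex red fluorescence increase coupled through glutamate oxidase and HRP, measured before and after 30 min room-temperature incubation. hKGA is in 45 mM KH2PO4 (pH 8.2) with 0.02% Tween-20; glutamine added as 1mM solution.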
JMJD2A Tudor: JMJD2A Tudor domain (human) inhibition. O75164. AlphaScreen JMJD2A-Tudor / H3K4me3 peptide binding. Potency, µM (doses to about 114 µM), for inactives: at the top dose activity change, negative = inhibition, hits mostly inhibitors. hit rate 4.4% among 390,000. AID 504339; also: % is scaled to controls: 0 for no effect and ±100 for the full control effect; nearly all actives have a fitted effect of over 50% in size
BAZ2B block: inhibitors of human BAZ2B bromodomain | AlphaScreen BAZ2B-H3K14Ac peptide displacement | Potency, µM (top dose mostly 114 µM), for inactives: at the highest dose activity change, negative = inhibition, most hits filed as inhibitors | hit rate 4.4% among 360,000 | AID 504333; also: % is scaled to controls: 0 for no effect and ±100 for the full control effect; nearly all actives have a fitted effect of over 60% in size
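Inhibition is scored as reduced AlphaScreen emission. The BAZ2B/b-H3(5-23)K14Ac complex (50 nM each) in PBS pH 7.4, 0.01% Tween-20 meets compound (up to 110 uM) for 30 min at RT before bead addition.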
* = called active by the depositor; ? = inconclusive; · = no result shown; [ ] = another dose, or the depositor's remark. Compounds with a hit are over-represented: about 10% of the library has one in this group of screens. Calls follow the shape of the dose curve; as a rule, active = well fitted curve in the direction sought with a large enough effect; inconclusive = small, poorly fitted or top-dose-only effect, or another doubt; inactive = no such curve, though single readings can be large; an effect the other way counts as inactive or inconclusive. Potency is read from the fitted curve at half-maximal effect.

SMILES | HP1b binding inh | G9a block | GLS inhibitor | JMJD2A Tudor | BAZ2B block
S=C(NCCc1ccccc1)N1CCN(Cc2ccccc2)CC1 | ? | ? | 0.7% | 4.47µM* | 56.2µM*
CCOC(=O)c1c(NC(=O)c2cc(-c3ccc(OC)cc3)on2)sc(C)c1C | -4.5% | 8.91µM* | -3.5% | 14.3% | -1.3%
Oc1c(C(Nc2cccc(C(F)(F)F)c2)c2ccncc2)ccc2cccnc12 (centres undefined) | -0.4% | 28.2µM* | -32.6% | 31.6µM* | 20µM*
Cc1ccc(S(=O)(=O)NN2C(=O)/C(=C/c3ccccn3)SC2=S)cc1 | -4.3% | 39.8µM* | 20.9% | -34.2% | -37.4%
O=C(NCc1ccco1)c1cccc2c1C(=O)c1ccc(N3CCC(N4CCCCC4)CC3)cc1S2(=O)=O | · | · | 2.2% | · | ·
CCOc1ccccc1NC(=O)c1c(NC(=O)c2cccc(C)c2)sc2c1CCC2 | 24.1% | 1.5%[59 µM] | -3.0% | -6.2% | 0.7%
COc1ccc(OC)c(NC(=O)CCn2cccc2)c1 | -16.1% | ? | 8.2% | -30.5% | 50.1µM*
Cc1cc(=O)oc(C)c1C(=O)NNC(=O)C1(C)CC1Br (centres undefined) | 21.0% | 7.0% | 3.7% | -7.9% | 5.1%
Cc1cccc(/C=C/C(=O)c2cc(Br)ccc(=O)c2O)c1 | ? | ? | 23.5% | ? | 44.7µM*
Cc1ccc(C2=NN(CC(=O)O)C(=O)CC2)cc1 | 2.4% | 44.7µM* | -25.8% | -17.5% | -2.6%
CC(C)CNC(=O)Nc1cc(C(=O)NCc2ccc(C(C)C)cc2)ccc1N1CCCC1 | 13.5% | 10.5%[12.7 µM] | -4.6% | -12.6% | -15.5%
CC1CCn2c(nc3cc(C(=O)NCc4ccccc4)ccc32)C1 (centres undefined) | 28.6%[57 µM] | -2.2%[59 µM] | -14.1% | -7.5% | 4.5%
Cc1cccc(NC(=O)CSc2nnc(-c3ccncc3)n2C)c1 | 1.7% | 33.7% | 4.7% | -11.3% | 3.7%
CCCOC(=O)c1ccc(NC(=O)C2C3C=CC(O3)C2C(=O)O)cc1 (centres undefined) | 51.7% | 14.1µM* | 20.4% | -18.4% | -28.4%
CCOc1ccc(NS(=O)(=O)c2cccc(C(=O)N3CCN(C/C=C/c4ccccc4)CC3)c2)cc1 | -0.1% | · | 1.0% | ? | ·
COc1ccc(NC(=O)C/C(C)=N/NC(=O)C(=O)NC2CCCCC2)c(OC)c1 | 39.5% | 15.8µM* | 1.9% | -5.4% | -14.5%
Cc1csc(N2C(=O)C3C4CCC(O4)C3C2=O)n1 (centres undefined) | 31.2% | · | 1.7% | -2.1% | ·
O=C(O)COc1ccccc1C(Nc1cccnc1)c1cc(Cl)c2cccnc2c1O (centres undefined) | ? | 2.82µM* | 35.9% | 22.4µM* | 20µM*
COc1ccc2[nH]c3c(=O)n4c(nc3c2c1)SCC4 | 28.4% | -24.1% | 0.0% | -21.7% | 8.2%
CCC(SC1=N/C(=C/c2ccccc2OC)C(=O)N1c1ccccc1)C(=O)Nc1cc(C)on1 (centres undefined) | 37.6% | 19.2% | 10.0% | -16.3% | -6.9%
COC(=O)/C(=N\Nc1ccc(Cl)cc1)Sc1nnc(-c2ccc(OC)cc2)n1C | 15.6% | 3.16µM* | 0.7% | ? | -34.7%
Cc1ccc(-c2nc(Nc3ccc(O)cc3)c3ccccc3n2)cc1 | -2.4% | 3.2% | 43.7% | ? | -27.5%
COc1ccc(C2C=C(c3ccc(Cl)cc3)Nc3nc(NC(C)=O)nn32)cc1 (centres undefined) | · | ? | · | · | 31.6µM*
O=Cc1ccc(OC(=O)Cc2ccc(F)cc2)cc1 | · | 11.2%[0.501 µM] | · | · | -2.1%
COC(=O)[C@@H](c1ccccc1)N(C)S(=O)(=O)c1cccc(S(=O)(=O)N(C)[C@@H](C(=O)OC)c2ccccc2)c1 | 98.5% | · | 2.7% | -1.4% | 12.2%[57.1 µM]
SMILES | HP1b binding inh | G9a block | GLS inhibitor | JMJD2A Tudor | BAZ2B block
O=C(NNc1cccc(Cl)c1)c1cccnc1Cl | 55.9% | 10µM* | 2.4% | 0.7% | -2.1%
CC(C)C[C@@H](CN)NC(=O)c1nc[nH]c1C(=O)N[C@@H](Cc1ccccc1)C(=O)CNC[C@H](C)NC(=O)c1nc[nH]c1C(=O)N[C@@H](CC(C)C)C(=O)O | 49.2% | · | 6.8% | 56.2µM* | ·
CC(=O)Nc1cccc(-c2csc(Nc3ccccn3)n2)c1 | 5.6% | 15.9%[0.0925 µM] | -1.4% | ? | -11.4%
O=S(=O)(c1ccc(Cl)cc1)c1nc(-c2ccccc2F)oc1NCc1ccccc1 | 3.4% | -29.2%[59 µM] | 15.3% | -15.6% | ?
CC(=O)NC1[C@H]([C@H](O)[C@H](O)CO)OC(C(=O)O)=C[C@H]1N=C(N)N (some centres undefined) | · | 36.0%[59 µM] | -10.0% | · | ·
C=CCSC(=C(C#N)C#N)c1cc2c([nH]1)CCCC2 | ? | -47.9%[12.7 µM] | 5.5% | 50.1µM* | 50.1µM*
O=C(Oc1ccc(O)cc1)C12CC3CC(CC(C3)C1)C2 | ? | 39.8µM* | 0.5% | 56.2µM* | -19.6%
O=C(OCc1ccc([N+](=O)[O-])cc1)c1cc(=O)c2ccccc2o1 | 17.6% | 50.1µM* | 1.8% | -7.5% | -1.0%
Cc1ccc(-c2nc3ccccc3o2)cc1NC(=O)c1cccc2c(Cl)cccc12 | 4.5% | -5.7%[59 µM] | -4.7% | -16.8% | -14.8%
CCc1nc2ccc(C(=O)NCCCN3CCCC3=O)cn2c1N(CC)Cc1cccc(Br)c1 | · | · | 11.0% | · | ·
O=C(NCc1n[nH]c(=S)n1-c1ccccc1)c1ccc(S(=O)(=O)N2CCCCC2)cc1 | 22.0% | 8.91µM* | 0.2% | ? | 8.9%
O=C(CCCNC(=O)/C(=C/c1ccccc1F)NC(=O)c1ccccc1)OCc1ccccc1 | 16.1% | ? | -11.8% | 6.4% | 11.7%
O=C(O)c1cccnc1SC1CC(=O)N(c2ccc(OC(F)F)cc2)C1=O (centres undefined) | 22.3% | 44.7µM* | 3.5% | -4.5% | -17.8%
Nc1[nH]n(-c2ccccc2)c(=O)c1N=Nc1ccc2c(c1)OCCO2 | 44.7µM* | 10µM* | ? | 20µM* | 10µM*
O=[N+]([O-])c1ccc(CN2CCN(c3ccccc3Cl)CC2)o1 | ? | 28.2µM* | -9.2% | 22.4µM* | 50.1µM*
O=S1(=O)c2ccccc2N(Cc2cccc(F)c2)c2ccccc21 | 25.3% | 10.4%[59 µM] | 1.2% | -12.7% | -2.1%
CCN(CC(=O)Nc1c(F)cccc1F)C(=O)c1ccc(OCc2c(C)noc2C)cc1 | 36.0% | 10.3%[12.7 µM] | -2.2% | -6.2% | -5.9%
CN(C)CCN(Cc1ccco1)C(=O)c1oc2ccccc2c1NC(=O)c1ccccc1 | 16.6% | ? | 18.3% | ? | -20.1%[57.1 µM]
O=C(CSc1nc(-c2ccc(F)cc2)cs1)NC(=O)NCc1ccco1 | 3.8% | -16.5%[59 µM] | -12.8% | ? | 50.1µM*
COc1ccc(OCCOCCN2CCc3ccccc3C2)cc1 | ? | 10µM* | · | 2.51µM* | 50.1µM*
NC(=O)c1ccc(NC(=O)C2CCN(S(=O)(=O)Cc3ccccc3)CC2)cc1 | 19.8% | ? | -0.2% | -3.6% | 0.0%
CC(/C=N/n1c(-c2ccco2)n[nH]c1=S)=C\c1ccco1 | ? | 1.41µM* | -11.0% | 44.7µM* | ?
Fc1ccc(-n2c(-c3cc(C4CC4)[nH]n3)n[nH]c2=S)cc1Cl | 10.5% | 1.58µM* | -7.8% | 79.4µM* | ?
